Results taken from patent US20030175730, “Multivalent RNA aptamers and their expression in multicellular organisms” (published 2003).

The sequences below were run against B52 (SRp55) full length (Drosophila melanogaster, UniProt P26686 P26686:1-350) (assay: EMSA; almost a factor of three). Settings: tags: baculovirus/Sf9 expressed, SR protein purification; label: 32P-UTP; ssRNA.
Chain of B52 (SRp55) full length (P26686 other isoform, or with tags, fused parts or gaps): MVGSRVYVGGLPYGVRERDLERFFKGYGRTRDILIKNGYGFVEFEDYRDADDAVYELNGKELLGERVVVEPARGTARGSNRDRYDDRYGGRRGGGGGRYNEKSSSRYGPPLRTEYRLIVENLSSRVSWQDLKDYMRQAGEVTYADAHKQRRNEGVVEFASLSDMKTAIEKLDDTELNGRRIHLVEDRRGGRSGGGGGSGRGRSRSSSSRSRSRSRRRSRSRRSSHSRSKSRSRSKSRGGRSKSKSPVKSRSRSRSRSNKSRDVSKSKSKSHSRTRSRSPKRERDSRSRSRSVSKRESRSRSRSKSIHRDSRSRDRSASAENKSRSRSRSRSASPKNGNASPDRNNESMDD
Method: All binding assays were performed in 20 μl volume in 1× binding buffer described above. A typical binding assay using labeled RNA contains about 20 finole of ³²P-labeled RNA probe and differing amounts (1-10 pmole) of B52 protein. A typical binding assay using the truncated versions of B52 contains 1 μl of the ³⁵S-labeled translation reaction mixture with 2 pmoles of unlabeled RNA transcript (the final concentration of RNAs in this reaction was 100 nM and concentration of the labeled B52 proteins was much lower). The reactions were allowed to equilibrate for 15-20 minutes at ambient temperature before being subjected to filter binding, gel shift, or UV crosslinking.
To determine the sequence/structure requirements for binding by B52, deletion and substitution mutations, and antisense constructs of BBS were designed in light of the shared sequence motif and predicted secondary structures (FIG. 4). These short RNA transcripts were produced by in vitro transcription of synthetic templates, and their affinity to B52 was assayed by band shift.
GGACGAUCAACCAGGCGACAGU was tested, and the binding signal was ~3 fold lower affinity than BBS-II.
